# About 65 (5%) of roughly 1,200 compounds were called active.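 How the source made its calls: active means at either tested dose, response and 90th-percentile vesicle-stain brightness of CD8 cells under set limits and under 9% cells vesicle-bound; inactive means the rest.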 Many of the other results were omitted from the sample, so actives are more common in it than they were.
# Assay: modulators of CD8 T cell-vesicle binding, confirmation, cherry-picked primary hits, two concentrations (AID 2810);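 on percent response (vesicle binding): ratio of mean FL2 vesicle stain of CD8+ cells to that row's control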
# Conditions: 2C CD8+ T cell-vesicle binding, flow cytometry; for double positive events: CD8+/vesicle+ events
# [1] = at 15.4 µM, stronger effect = lower value
Structure (SMILES),double positive events (at 7.7 µM) [%],double positive events [1] [%],percent response (vesicle binding) [1],"percent response (vesicle binding) (response, at 7.7 µM) [%]"
COc1ccc(NC(=O)COC(=O)c2cc(Cl)ccc2O)cc1S(=O)(=O)N1CCCCC1,27,23.1,366% (inactive),227
CCN1CCN(c2ccc(NC(=O)c3cc4ccccc4cc3OC)cc2C)CC1,21.2,1.8,55.9% (active),373
O=C(CSCCO)N1CCc2ccccc21,9.8,26,310% (inactive),415
O=C(NNC(=S)NC(=O)c1ccco1)c1ccc(F)cc1,7.1,18.1,196% (inactive),291
Cn1nc(-c2ccccc2)c(CSc2ccccc2Cl)c1Cl,14.2,30.1,241% (inactive),251
CCOC(=O)c1cnc2nc(C)nn2c1N,10.5,10.6,70.8% (inactive),113
CCOc1ccc(-c2cn(-c3ccc(OC)cc3)c(SC)n2)cc1,11.4,13.4,155% (inactive),303
COc1ccccc1CNC(=O)CN(Cc1ccc(Cl)cc1)S(C)(=O)=O,25.3,7.2,127% (inactive),441
COc1ccccc1CNC(=O)c1ccc(N(C)S(=O)(=O)c2ccc(C)cc2)cc1,17.5,5.4,41.2% (active),152
O=C(N/N=C/c1cccc(OCc2ccccc2)c1)c1ccc(Br)cc1,9.6,0.9,36% (active),128
CCOc1ccccc1NC(=O)c1ccc(F)c(S(=O)(=O)N2CCC3(CC2)OCCO3)c1,16.8,14.7,94.2% (inactive),132
CCCCn1nc(C(=O)N2CCN(S(=O)(=O)c3ccccc3)CC2)c2ccccc2c1=O,16.5,2.2,57.2% (inactive),484
CCOC(=O)CSc1nc(C)nc2c1sc1nc(C)c(C(C)=O)c(-c3ccc(OC)cc3)c12,22.7,7.5,128% (inactive),327
COc1ccc(Cl)cc1NC(=O)/C=C/C(=O)O,13.3,24.2,251% (inactive),192
CN(CCCC(=O)N1CCN(c2ncccn2)CC1)S(=O)(=O)c1ccc(F)cc1,7,13.1,151% (inactive),122
CC(C)C(=O)N1CCC2(CC1)Oc1ccc(Cl)cc1C(=O)C21CC(c2cccnc2)=NO1 (configuration not stated),6.8,15,197% (inactive),109
O=C(c1ccc(N2C(=O)C3CC=C(Cl)CC3C2=O)cc1)N1CCCCC1 (configuration not stated),19.3,5.2,56.9% (active),195
O=C(COC(=O)C1(c2cccc(F)c2)CCCC1)NCc1ccc2c(c1)OCO2,15.2,3.1,106% (inactive),82.7
CCOC(=O)C1CCCN(c2cc(=O)n(-c3ccccc3Cl)c(=O)[nH]2)C1 (configuration not stated),10.2,2.3,18.2% (active),131
CCCCCC(=O)N[C@@H](c1ccccc1)[C@@H](O)C(=O)O[C@H]1C[C@@]2(O)[C@@H](OC(=O)c3ccccc3)C3[C@](C)(C(=O)[C@H](OC(C)=O)C(=C1C)C2(C)C)[C@@H](O)C[C@H]1OC[C@@]31OC(C)=O (some centres not stated),16.4,12,252% (inactive),302
O=C(CCc1ccccc1)N1CCN(CCO)CC1,35.8,14.4,151% (inactive),239
Cc1ccc(S(=O)(=O)N2CCN(c3ncnc4ccccc34)CC2)cc1,6.7,15.5,103% (inactive),116

Structure (SMILES),double positive events (at 7.7 µM) [%],double positive events [1] [%],percent response (vesicle binding) [1],"percent response (vesicle binding) (response, at 7.7 µM) [%]"
CC(C)(C)NC(=O)CON=C1c2ccccc2-c2ccccc21,8.8,30.6,361% (inactive),203
CCCCCCCCn1c2c(c(=N)c3c1CCC3)CCCC2,1.8,5.8,46.9% (active),54.6
O=C(OCCOc1cccc(Cl)c1)c1ccc(F)c(S(=O)(=O)N2CCOCC2)c1,24.5,0.7,42.7% (active),333
CCCCNS(=O)(=O)c1ccc(OCC(=O)OC)cc1,14.8,20,106% (inactive),517
OC[C@H]1O[C@@H](Oc2ccc3cc(Br)ccc3c2)[C@H](O)[C@@H](O)[C@H]1O,14.4,27.5,389% (inactive),493
Cc1ccc(S(=O)(=O)N2CCN(CCOc3c(Cl)cccc3Cl)CC2)cc1C,28.4,18.9,334% (inactive),140
COc1ccc([C@H]2CC(=O)C=C(c3cc(F)ccc3OC)C2)cc1,19.1,16.3,198% (inactive),138
Cc1nc2sc(C(c3ccccc3)N3CCN(c4ccccc4F)CC3)c(O)n2n1 (configuration not stated),38.2,4.2,142% (inactive),239
CCc1c(C)nc(SCC(=O)Nc2nc(-c3ccc(OC)cc3)cs2)[nH]c1=O,33.4,10.4,192% (inactive),289
c1coc(-c2nc3c4c5c(sc4ncn3n2)CCCC5)c1,17.3,13.1,71% (inactive),187
CCOc1ccc(CCNC(=O)CCc2nnc3ccc(N4CCCC4)nn23)cc1OCC,6.3,20,239% (inactive),150
COc1ccccc1NS(=O)(=O)c1cc(NC(=O)CNC(=O)c2cc(C)cc(C)c2)ccc1C,21,0.9,39.6% (active),218
O=S(=O)(NN=C1CCCCCCC1)c1ccc(Br)cc1,13.7,7.3,144% (inactive),120
CC1(C)Cc2c(C#N)c(NC3CCCCC3)nc(-c3ccco3)c2CO1,5.9,2.8,33.8% (active),107
Cc1ccc(C(=O)NC2CCCc3c2cnn3-c2ccc(F)cc2F)cn1 (configuration not stated),33.7,15,329% (inactive),658
Cc1ccc(NC(=O)COC(=O)c2c(-c3ccccc3)noc2C)c(C)c1,5.6,14.4,137% (inactive),226
CCOC(=O)c1ccc(S(=O)(=O)N2CCN(C3CCCC3)CC2)cc1,11.3,23.3,294% (inactive),107
CC(=O)NN1C(=O)c2ccccc2NC1c1ccco1 (configuration not stated),23,11.1,280% (inactive),361
COc1ccccc1NS(=O)(=O)c1ccc(C)c(NC(=O)c2ccc(S(=O)(=O)N3CCCCCC3)cc2)c1,11.9,35.5,332% (inactive),182
Cc1ccccc1N=C1SC(CC(=O)Nc2ccc3ccccc3c2)C(=O)N1Cc1ccccn1 (configuration not stated),8.6,25.6,157% (inactive),148
CC(OC(=O)c1ccc2c(c1)C(=O)N(Cc1ccncc1)C2=O)C(=O)Nc1cccc(Cl)c1Cl (configuration not stated),16.7,30.5,343% (inactive),266

# Reference: PubChem BioAssay AID2810 (NMMLSC, 2010)
